Assay results from PubChem BioAssay AID485344 (National Center for Advancing Translational Sciences (NCATS), 2010).
Hit rate of the full screen: of about 340,000 compounds, about 6,900 (2%) were called active. For the sample, actives were picked, then their nearest neighbours and some compounds at random. Unmarked numbers belong to inactive results. No stated cut-off is given here; in the data, active means inhibition above about 30%; inactive means below that, where a call was filed.

Molecular target: D(2) dopamine receptor (Homo sapiens) (UniProt P14416)
Test: HTS Assay for Allosteric Antagonists of the Human D2 Dopamine Receptor: Primary Screen for Antagonists; further: 0% is about no effect
Settings: HEK293 TREx D2 cells, calcium flux, dopamine EC80; at 10 µM; stronger effect = higher value
Summary of the method: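 Tetracycline-induced HEK293 T-REx cells expressing D2 force-coupled to calcium signalling were dye-loaded, exposed to compound for 180 s, then challenged with an EC80 of dopamine; calcium flux was followed kinetically for a further 180 s.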

D(2) dopamine receptor (Homo sapiens), sequence (P14416 whole entry, looked up): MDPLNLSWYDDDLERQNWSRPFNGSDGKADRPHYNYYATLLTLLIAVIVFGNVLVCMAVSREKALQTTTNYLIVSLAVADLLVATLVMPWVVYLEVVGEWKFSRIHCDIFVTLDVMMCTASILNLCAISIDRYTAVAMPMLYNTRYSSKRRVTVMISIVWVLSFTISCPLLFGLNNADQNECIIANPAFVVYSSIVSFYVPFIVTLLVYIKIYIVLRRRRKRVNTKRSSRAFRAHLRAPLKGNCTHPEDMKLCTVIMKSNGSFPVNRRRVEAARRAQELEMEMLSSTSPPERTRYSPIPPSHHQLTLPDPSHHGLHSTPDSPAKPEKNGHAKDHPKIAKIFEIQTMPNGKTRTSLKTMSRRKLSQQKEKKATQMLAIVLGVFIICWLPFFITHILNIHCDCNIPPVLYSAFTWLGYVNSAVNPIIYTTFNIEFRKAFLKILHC

Q: For `CC1(C)O[C@@H]2[C@H](O1)[C@@H](CO)O[C@H]2n1c(N2CCCCC2)nc2c(N)ncnc21`, which inhibition is on record?
A: 15.7%

Q: With `CNCC(O)c1ccc(O)c(O)c1` (stereo not given) as the compound, how does the inhibition read?
A: 84.7% (active)

Q: For `O=C1/C(=C/c2ccc(F)cc2)SC(=S)N1CCCC(=O)N1CCCCC1CCO` (stereo not given), which inhibition is on record?
A: 31.6% (active)

Q: `CCn1c(SCC(=O)Nc2nccs2)nnc1-c1ccncc1` was tested. Which inhibition did it give?
A: 10.6%

Q: Which inhibition does the source give for `O=[N+]([O-])c1ccc(N2CCN(CC(O)COc3ccccc3)CC2)cc1` (stereo not given) here?
A: -9.55%

Q: `CCOC(=O)C1CCN(C(=O)c2ccccc2N(C)S(=O)(=O)c2ccccc2)CC1` was tested. Which inhibition did it give?
A: -8.5%

Q: Which inhibition does the source give for `O=C(CCN1CCN(C/C=C/c2ccccc2)CC1)Nc1cccc(F)c1` here?
A: -21%

Q: With `CC1CCCN(CC(=O)Nc2cc(Cl)ccc2Oc2ccccc2)C1` (stereo not given) as the compound, how does the inhibition read?
A: -9.74%

Q: How did the inhibition turn out when `CCN(CC)S(=O)(=O)c1ccc(CNC(=O)CN2C(=O)NC3(CCc4ccccc43)C2=O)cc1` (stereo not given) was run?
A: -6.28%

Q: With `CCc1nnc(NC(=O)c2cc(S(=O)(=O)N3CCCCC3)ccc2C)s1` as the compound, how does the inhibition read?
A: -4.7%

Q: With `O=C(Nc1cccc(C(F)(F)F)c1)c1ccc(N2CCNCC2)c([N+](=O)[O-])c1` as the compound, how does the inhibition read?
A: 8.47%

Q: Which inhibition does the source give for `CCN(C(=O)COC(=O)c1c(NC(C)=O)sc(C)c1C)C1CCS(=O)(=O)C1` (stereo not given) here?
A: 9.33%

Q: For `CC(C#N)(NC(=O)CN1CCN(S(=O)(=O)c2cc(C(F)(F)F)ccc2Cl)CC1)C1CC1` (stereo not given), which inhibition is on record?
A: 12.9%

Q: `Cc1ccc(F)cc1NC(=O)CSCc1c(C)noc1C` was tested. Which inhibition did it give?
A: 13.7%

Q: With `Cc1c(/C=N\NC(=O)c2cc3ccccc3o2)c2ccccc2n1C` as the compound, how does the inhibition read?
A: 33.1% (active)

Q: For `O=C(N/N=C/c1c[nH]c2ccccc12)c1cc2ccccc2o1`, which inhibition is on record?
A: -9.07%

Q: With `COC(=O)c1ccc(NC(=O)C(C)N2C(=O)c3ccccc3C2=O)cc1` (stereo not given) as the compound, how does the inhibition read?
A: 4.17%

Q: `O=C(Oc1ccc(Br)cc1)c1cccnc1` was tested. Which inhibition did it give?
A: 38.5% (active)

Q: How did the inhibition turn out when `CC(C)(C)OC(=O)N[C@H](C(=O)OC(C)(C)C)c1ccc(Br)cc1` was run?
A: -2.43%

Q: Which inhibition does the source give for `C/C=C/c1ccc(OCCCCN2CCC(C)CC2)c(OC)c1` here?
A: 45.6% (active)

Q: For `Cn1c(=O)c2ccccc2n(CC(=O)Nc2ccc3c(c2)OCCO3)c1=O`, which inhibition is on record?
A: 0.133%

Q: With `Cc1ccc2[nH]c3c(c2c1)CN(C(=O)CN1CCN(c2ccccc2)CC1)CC3` as the compound, how does the inhibition read?
A: 4.69%

Q: How did the inhibition turn out when `COc1ccc(NC(=O)c2cn(-c3ccccc3)nc2SC)cc1` was run?
A: 60.7% (active)

Q: How did the inhibition turn out when `Cc1ccc(C(=O)Nc2ncccc2C)cc1S(=O)(=O)N1CCOCC1` was run?
A: -29.3%

Q: How did the inhibition turn out when `COc1ccc(Cn2nnc3c(=O)[nH]c(C4CCN(C(=O)c5ccccc5Cl)CC4)nc32)cc1` was run?
A: 5.81%

Q: `O=C(CN1CCN(S(=O)(=O)c2ccc(Cl)s2)CC1)N1CCCCC1` was tested. Which inhibition did it give?
A: -11.9%

Q: For `CCCN(CC(=O)NC(=O)NC1CCCCC1)CC(=O)Nc1cc(Cl)ccc1Cl`, which inhibition is on record?
A: -13.3%

Q: Which inhibition does the source give for `CC(C)C(=O)Nc1c2c(nn1-c1ccccc1)CSC2` here?
A: 7.83%

Q: For `N#Cc1ccc(C(c2nnnn2CCc2ccccc2)N2CCCCCC2)cc1` (stereo not given), which inhibition is on record?
A: -12.6%

Q: How did the inhibition turn out when `COc1ccc(C)cc1S(=O)(=O)Nc1cc2c3c(c1)CCC(=O)N3CCC2` was run?
A: 6.3%

Q: With `CCO[C@@H]1OC(C(=O)N2CCOCC2)=C[C@H](C)[C@H]1CCCO` as the compound, how does the inhibition read?
A: -3.13%

Q: `CCOc1ccc(S(=O)(=O)Nc2cccc(C(=O)NCC3(N4CCCCC4)CCCCC3)c2)cc1` was tested. Which inhibition did it give?
A: -9.84%

Q: With `O=C(COc1ccc2c(c1)CCC2)N1CCN(c2ccc(F)cc2)CC1` as the compound, how does the inhibition read?
A: 3.48%

Q: `O=c1nc2s/c(=C\c3ccco3)c(=O)n2nc1Cc1ccccc1` was tested. Which inhibition did it give?
A: -1.5%

Q: Which inhibition does the source give for `CCN(CC(=O)Nc1ccc(OC)cc1)C(=O)c1ccc(=O)n(Cc2ccccc2)n1` here?
A: 7.28%

Q: `O=C(COC(=O)CNC(=O)c1ccco1)Nc1ccc(F)cc1` was tested. Which inhibition did it give?
A: -3.88%

Q: Which inhibition does the source give for `COCC(=O)Nc1c(C(=O)N2CCCC2)oc2ccccc12` here?
A: -20%

Q: `CC1(C)CC(=O)C=C(c2ccc3ncccc3c2)C1` was tested. Which inhibition did it give?
A: -2.57%

Q: With `COc1ccccc1C(=O)NCCC(=O)NC(C)CCc1ccccc1` (stereo not given) as the compound, how does the inhibition read?
A: 3.51%

Q: How did the inhibition turn out when `O=S(=O)(O)Oc1c[nH]c2ccccc12` was run?
A: 19.7%

Q: Which inhibition does the source give for `Cc1ccsc1C(=O)NCCc1ccco1` here?
A: 11.7%

Q: Which inhibition does the source give for `CCCCn1c(N)c(N(CCC(C)C)C(=O)COC(=O)c2ccc(CC)cc2)c(=O)[nH]c1=O` here?
A: -24%

Q: `CS(=O)(=O)N(CC(O)Cn1c2ccccc2c2ccccc21)c1cccc2ccccc12` (stereo not given) was tested. Which inhibition did it give?
A: 31.2% (active)

Q: How did the inhibition turn out when `COc1ccc(NC(=O)c2sccc2SCC#N)cc1` was run?
A: 31.6% (active)

Q: `Cc1cc(=O)oc2cc(OCCC[n+]3ccccc3)ccc12` was tested. Which inhibition did it give?
A: 13.4%

Q: For `C/C(=N/NC(=O)CC(=O)N/N=C(\C)c1ccc([N+](=O)[O-])cc1)c1ccc([N+](=O)[O-])cc1`, which inhibition is on record?
A: -6.92%

Q: Which inhibition does the source give for `O=C(CCNC(=O)c1ccc(Cl)cc1)NC1CCCc2ccccc21` (stereo not given) here?
A: -3.04%

Q: With `COc1cc(CNCc2ccc(OC)c3ccccc23)cc(OC)c1OC` as the compound, how does the inhibition read?
A: 33% (active)

Q: For `COc1ccc([N+](=O)[O-])cc1N(CC(O)Cn1nnc2ccccc21)S(=O)(=O)c1ccc(C)cc1` (stereo not given), which inhibition is on record?
A: 12.1%

Q: With `O=C(c1cc(-c2ccco2)nc2ccccc12)N(Cc1nnc(-c2ccc(Cl)cc2)o1)C1CC1` as the compound, how does the inhibition read?
A: -3.48%

Q: How did the inhibition turn out when `Cc1ccccc1N1CCN(CCCOc2ccc3c(C)cc(=O)oc3c2)CC1` was run?
A: 109% (active)

Q: How did the inhibition turn out when `CCN(CC)c1ccc(NC(=O)CN2C(=O)NC3(CCc4ccccc43)C2=O)cc1` (stereo not given) was run?
A: 2.26%

Q: `O=S(=O)(NCCCN1CCOCC1)c1ccc(F)c(Cl)c1` was tested. Which inhibition did it give?
A: 26.5%

Q: `COC(=O)c1c(C)[nH]c(C(=O)/C=C/c2ccc(Cl)cc2)c1C` was tested. Which inhibition did it give?
A: 40.8% (active)

Q: How did the inhibition turn out when `CN1CCN(/N=C/c2ccc(-c3ccc([N+](=O)[O-])cc3)o2)CC1` was run?
A: 11.1%
